According to PubChem BioAssay AID1159580 (chemical genetic matrix, 2015):
Screen size: about 5,500 compounds; about 2,000 (36%) were called active. Inconclusive results (about 18%) are left out. Rule as the data show it: active = normalized growth mostly below about 0.91 (no sharp cut-off); inconclusive = no clear call, values can overlap the other calls; inactive = mostly above about 0.92. The list shows a part of the results.

Test: chemical genetic growth profiling, strain panel (AID 1159580);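 also: tested at 20 µM; growth read once vehicle control cultures reached saturation at 30 °C; 1 = growth at the plate median or of vehicle wells; lower values mean less growth of the strain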
Details: growth OD

Measured: normalized growth

CC(=O)OCC(=O)[C@@]1(O)CCC2C3CCC4=CC(=O)C=CC4(C)C3[C@@H](O)C[C@@]21C (stereo partly drawn)
inactive: S. cerevisiae deletion strains, locus YKL009W, strain mrt4, hits give low values 1.07 | S. cerevisiae deletion strains, locus YKL068W, hits give low values 1.01 | S. cerevisiae deletion strains, locus YKL085W, strain MDH1 (second series), hits give low values 1.01 | S. cerevisiae deletion strains, locus YKL085W, strain MDH1, hits give low values 1.01 | S. cerevisiae deletion strains, locus YKL160W, strain elf1, hits give low values 0.973 | S. cerevisiae deletion strains, locus YKL190W, strain CNB1, hits give low values 1.02 | S. cerevisiae deletion strains, locus YKR001C, strain vps1, hits give low values 1.02 | S. cerevisiae deletion strains, locus YKR026C, strain gcn3, hits give low values 0.985 | S. cerevisiae deletion strains, locus YKR091W, strain srl3, hits give low values 1 | S. cerevisiae deletion strains, locus YLL001W, strain dnm1, hits give low values 0.953 | S. cerevisiae deletion strains, locus YLL026W, hits give low values 0.99 | S. cerevisiae deletion strains, locus YLL041C, strain sdh2, hits give low values 0.998 | S. cerevisiae deletion strains, locus YLR027C, strain aat2, hits give low values 0.991 | S. cerevisiae deletion strains, locus YLR039C, strain RIC1, hits give low values 1.04 | S. cerevisiae deletion strains, locus YLR058C, strain SHM2, hits give low values 0.998 | S. cerevisiae deletion strains, locus YLR102C, strain apc9, hits give low values 1.01 | S. cerevisiae deletion strains, locus YLR113W, strain HOG1, hits give low values 0.999 | S. cerevisiae deletion strains, locus YLR221C, strain rsa3, hits give low values 1.01 | S. cerevisiae deletion strains, locus YLR258W, strain gsy2, hits give low values 1 | S. cerevisiae deletion strains, locus YLR262C, strain YPT6 (second series), hits give low values 0.967 | S. cerevisiae deletion strains, locus YLR262C, strain YPT6, hits give low values 1.04 | S. cerevisiae deletion strains, locus YLR268W, strain sec22, hits give low values 1.03 | S. cerevisiae deletion strains, locus YLR320W, strain mms22, hits give low values 0.982 | S. cerevisiae deletion strains, locus YLR330W, strain CHS5, hits give low values 1.01 | S. cerevisiae deletion strains, locus YLR342W, strain FKS1 (second series), hits give low values 1.02 | S. cerevisiae deletion strains, locus YLR342W, strain FKS1, hits give low values 0.992 | S. cerevisiae deletion strains, locus YLR357W, strain rsc2, hits give low values 0.997 | S. cerevisiae deletion strains, locus YLR370C, strain arc18, hits give low values 0.984 | S. cerevisiae deletion strains, locus YLR371W, strain rom2, hits give low values 1.02 | S. cerevisiae deletion strains, locus YLR384C, strain iki3, hits give low values 0.973 | S. cerevisiae deletion strains, locus YLR418C, strain cdc73, hits give low values 1.02 | S. cerevisiae deletion strains, locus YML016C, strain PPZ1, hits give low values 1.01 | S. cerevisiae deletion strains, locus YML032C, strain rad52, hits give low values 1.03 | S. cerevisiae deletion strains, locus YML120C, strain ndi1, hits give low values 0.995 | S. cerevisiae deletion strains, locus YML124C, strain tub3, hits give low values 1.02 | S. cerevisiae deletion strains, locus YMR058W, strain fet3, hits give low values 0.992 | S. cerevisiae deletion strains, locus YMR078C, strain ctf18, hits give low values 1.01 | S. cerevisiae deletion strains, locus YMR125W, strain sto1, hits give low values 1 | S. cerevisiae deletion strains, locus YMR129W, hits give low values 0.993 | S. cerevisiae deletion strains, locus YMR205C, strain PFK2, hits give low values 0.99 | S. cerevisiae deletion strains, locus YMR223W, strain ubp8, hits give low values 1.02 | S. cerevisiae deletion strains, locus YMR231W, strain pep5, hits give low values 0.992 | S. cerevisiae deletion strains, locus YMR263W, strain SAP30, hits give low values 1 | S. cerevisiae deletion strains, locus YMR307W, strain GAS1, hits give low values 1.02 | S. cerevisiae deletion strains, locus YNL067W, strain RPL9B, hits give low values 1 | S. cerevisiae deletion strains, locus YNL071W, strain lat1, hits give low values 1.01 | S. cerevisiae deletion strains, locus YNL128W, strain TEP1, hits give low values 1.01 | S. cerevisiae deletion strains, locus YNL153C, strain GIM3, hits give low values 1 | S. cerevisiae deletion strains, locus YNL183C, strain NPR1, hits give low values 0.959 | S. cerevisiae deletion strains, locus YNL209W, strain ssb2, hits give low values 1 | S. cerevisiae deletion strains, locus YNL233W, strain BNI4, hits give low values 1.02 | S. cerevisiae deletion strains, locus YNL248C, strain rpa49, hits give low values 0.989 | S. cerevisiae deletion strains, locus YNL250W, strain rad50, hits give low values 1.01 | S. cerevisiae deletion strains, locus YNL271C, strain bni1, hits give low values 1.02 | S. cerevisiae deletion strains, locus YNL298W, strain CLA4, hits give low values 1.02 | S. cerevisiae deletion strains, locus YNL307C, strain MCK1, hits give low values 1.02 | S. cerevisiae deletion strains, locus YNL322C, strain KRE1 (second series), hits give low values 0.992 | S. cerevisiae deletion strains, locus YNR049C, strain mso1, hits give low values 0.997 | S. cerevisiae deletion strains, locus YNR052C, strain pop2, hits give low values 1.01 | S. cerevisiae deletion strains, locus YOL006C, strain TOP1, hits give low values 1.06 | S. cerevisiae deletion strains, locus YOL012C, strain htz1 0.982 | S. cerevisiae deletion strains, locus YOL147C, strain pex11, hits give low values 1.01 | S. cerevisiae deletion strains, locus YOR001W, strain rrp6, hits give low values 0.98 | S. cerevisiae deletion strains, locus YOR061W, strain CKA2, hits give low values 1.01 | S. cerevisiae deletion strains, locus YOR069W, strain VPS5, hits give low values 1 | S. cerevisiae deletion strains, locus YOR070C, strain gyp1, hits give low values 0.999 | S. cerevisiae deletion strains, locus YOR080W, strain dia2, hits give low values 0.984 | S. cerevisiae deletion strains, locus YOR083W, strain WHI5, hits give low values 0.965 | S. cerevisiae deletion strains, locus YOR106W, strain vam3, hits give low values 0.973 | S. cerevisiae deletion strains, locus YOR136W, strain idh2, hits give low values 1.02 | S. cerevisiae deletion strains, locus YOR144C, strain elg1, hits give low values 1.02 | S. cerevisiae deletion strains, locus YOR184W, strain ser1, hits give low values 1.01 | S. cerevisiae deletion strains, locus YOR231W, strain MKK1, hits give low values 0.999 | S. cerevisiae deletion strains, locus YOR265W, strain rbl2, hits give low values 1 | S. cerevisiae deletion strains, locus YOR270C, strain vph1, hits give low values 1.01 | S. cerevisiae deletion strains, locus YOR290C, strain snf2, hits give low values 1.01 | S. cerevisiae deletion strains, locus YOR316C, strain cot1, hits give low values 1.02 | S. cerevisiae deletion strains, locus YPL051W, strain arl3, hits give low values 0.986 | S. cerevisiae deletion strains, locus YPL078C, strain atp4, hits give low values 0.97 | S. cerevisiae deletion strains, locus YPL106C, strain sse1, hits give low values 1.01 | S. cerevisiae deletion strains, locus YPL240C, strain hsp82, hits give low values 0.98 | S. cerevisiae deletion strains, locus YPL256C, strain CLN2, hits give low values 0.96 | S. cerevisiae deletion strains, locus YPR119W, strain clb2, hits give low values 1.01 | S. cerevisiae deletion strains, locus YPR141C, strain kar3, hits give low values 1.02 | S. cerevisiae deletion strains, locus YPR163C, strain tif3, hits give low values 1.02 | S. cerevisiae deletion strains, locus YPR167C, strain met16, hits give low values 1.02 | S. cerevisiae deletion strains, strain wtn01, hits give low values 1.01 | S. cerevisiae strains, strain wild type, hits give low values 1
